Assay results published in PubChem BioAssay (EPA / NIEHS).
Records with an inconclusive call do not appear. Calls of active or inactive are those of the source. Rule for the calls, unless noted: active = hit-call score of the fitted dose curve at least 0.9, where 1 is the maximum; inconclusive = response in the unintended direction; inactive = score below 0.9.

Assays:
[1] = TOX21_p53_BLA_p2_viability: Viability Assessment in the Tox21 HCT-116 p53 Agonism Beta-lactamase Assay, Phase 2 (AID 2283591);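 note: compound exposure lasted 16 h at 37 °C; actives lower the ATP signal meaning cytotoxicity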
Outline: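 Cytotoxicity readout: CellTiter-Glo ATP luminescence, 30 min at room temperature, after the beta-lactamase read. Cells were HCT116 exposed 16 h at 37C to compounds pin-transferred at 217-fold dilution from DMSO stocks.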

[2] = molecular target: Cellular tumor antigen p53 (Homo sapiens) (UniProt P04637); assay: TOX21_p53_BLA_p2_ratio: Tox21 HCT-116 p53 Agonism Beta-lactamase Assay, Ratio, Phase 2 (AID 2283592)
Outline: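 Ratio endpoint: beta-lactamase cleavage of CCF4-AM, blue (460 nm) over green (530 nm). HCT116 reporter line; 16 h treatment, 37C; substrate 2 h RT.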

[3] = molecular target: Cellular tumor antigen p53 (Homo sapiens) (UniProt P04637); assay: TOX21_p53_BLA_p3_ratio: Tox21 HCT-116 p53 Agonism Beta-lactamase Assay, Ratio, Phase 3 (AID 2283596)
Outline: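 Cells were seeded at 4000/well, rested 5 h at 37C, then dosed with DMSO compound solutions (217-fold dilution) for 16 h. CCF4-AM substrate was loaded for 2 h at room temperature, and the 460/530 nm emission ratio was fitted for gain of signal versus DMSO.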

[4] = TOX21_p53_BLA_p5_viability: Viability Assessment in the Tox21 HCT-116 p53 Agonism Beta-lactamase Assay, Phase 5 (AID 2283600)
Outline: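 Luciferase-coupled ATP quantitation of cells treated for 16 h (37C, 5% CO2) with test chemicals delivered in DMSO via a 217-fold dilution; 4000 cells/well; reagent incubated 30 min at room temperature before luminescence reading.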

[5] = molecular target: Cellular tumor antigen p53 (Homo sapiens) (UniProt P04637); assay: TOX21_p53_BLA_p4_ratio: Tox21 HCT-116 p53 Agonism Beta-lactamase Assay, Ratio, Phase 4 (AID 2283601)
Outline: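 Signal is the blue/green (460nm/530nm) ratio of cleaved versus uncleaved CCF4-AM substrate, read after 2 h substrate loading. Cells were HCT116 carrying the p53-responsive beta-lactamase reporter, dosed 16 h at 37C, 5% CO2; CellTiter-Glo measured in parallel.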

[6] = molecular target: Cellular tumor antigen p53 (Homo sapiens) (UniProt P04637); assay: TOX21_p53_BLA_p5_ratio: Tox21 HCT-116 p53 Agonism Beta-lactamase Assay, Ratio, Phase 5 (AID 2283599)
Outline: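 Beta-lactamase reporter ratio (blue 460 nm over green 530 nm, 405 nm excitation) after 2 h CCF4-AM loading, in HCT-116 cells exposed 16 h at 37 C to compounds pinned at 217-fold dilution. Increases relative to DMSO baseline scored.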

[7] = CCTE_Deisenroth_DEVTOX-GLR_legacy_CellCount: (Legacy) Viability Assessment in CCTE's DevTox GLR-Endo Assay, Deisenroth Lab (AID 2284331; active = hit-call score of the fitted dose curve at least 0.9, where 1 is the maximum; inactive = score below 0.9); details: actives raise or lower the signal
Outline: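 RUES2-GLR human pluripotent cells were seeded 24 h, then differentiated 48 h with two compound doses at 24 h intervals (10-point, 1 nM - 200 uM). Fixed nuclei were imaged and counted; bidirectional fitting versus 0.2% DMSO.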

[8] = tested on: SRY-box transcription factor 17 (SOX17) Protein Expression, Deisenroth Lab, SOX17 (gene 64321); assay: CCTE_Deisenroth_DEVTOX-GLR_Endo_SOX17: CCTE's DevTox GLR-Endo Assay Evaluation of SRY-box transcription factor 17 (SOX17) Protein Expression, Deisenroth Lab (AID 2284413; active = hit-call score of the fitted dose curve at least 0.9, where 1 is the maximum; inactive = score below 0.9)
Outline: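 RUES2-GLR human pluripotent cells were seeded 24 h, then differentiated toward endoderm for 48 h with two chemical exposures 24 h apart (10-point series, 1 nM - 200 uM). Nuclei-stained fixed cells were imaged; endpoint is percent change in SOX17+ cells versus 0.2% DMSO.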

[9] = tested on: Brachyury (BRA) Protein Expression, TBXT (gene 6862); assay: CCTE_Deisenroth_DEVTOX-GLR_Endo_BRA: CCTE's DevTox GLR-Endo Assay Evaluation of Brachyury (BRA) Protein Expression, Deisenroth Lab (AID 2284417; active = hit-call score of the fitted dose curve at least 0.9, where 1 is the maximum; inactive = score below 0.9)
Outline: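 Endpoint is the fraction of BRA reporter-positive cells over total nuclei, corrected by subtracting the 0.2% DMSO value. Chemicals (1 nM - 200 uM, 10 points) were dosed twice during 48 h differentiation of RUES2-GLR cells, read by imaging.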

[10] = CCTE_Deisenroth_DEVTOX-GLR_Endo_CellCount: Viability Assessment in CCTE's DevTox GLR-Endo Assay, Deisenroth Lab (AID 2284420; active = hit-call score of the fitted dose curve at least 0.9, where 1 is the maximum; inactive = score below 0.9)
Outline: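 RUES2-GLR human pluripotent cells seeded 24 h, then differentiated 48 h with two chemical exposures at 24 h intervals (10-point, 1 nM - 200 uM). Fixed, nuclear-stained, imaged; nuclei counts give % change in cell count versus 0.2% DMSO.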

[11] = tested on: SRY-box transcription factor 17 (SOX17) Protein Expression, Deisenroth Lab, SOX17 (gene 64321); assay: CCTE_Deisenroth_DEVTOX-GLR_Pluri_SOX17: CCTE's DevTox GLR-Pluri Assay Evaluation of SRY-box transcription factor 17 (SOX17) Protein Expression, Deisenroth Lab (AID 2284427)
Outline: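 RUES2-GLR human pluripotent cells were seeded 24 h, then differentiated 48 h in defined media with two chemical exposures 24 h apart (10-point series, 1 nM - 200 uM). Fixed, nuclear-stained cells were imaged; %SOX17+ cells minus 0.2% DMSO control reported.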

[12] = tested on: Brachyury (BRA) Protein Expression, Deisenroth Lab, TBXT (gene 6862); assay: CCTE_Deisenroth_DEVTOX-GLR_Pluri_BRA: CCTE's DevTox GLR-Pluri Assay Evaluation of Brachyury (BRA) Protein Expression, Deisenroth Lab (AID 2284429)
Outline: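 Percent BRA+ cells (BRA+ count over total cells) by high-content imaging of fixed RUES2-GLR cultures, corrected by 0.2% DMSO control. Cells received two doses over 48-hour differentiation, 1 nM–200 uM, n=4 experiments.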

[13] = CCTE_Deisenroth_DEVTOX-GLR_Pluri_CellCount: Viability Assessment in CCTE's DevTox GLR-Pluri Assay Evaluation of Total Cell Counts, Deisenroth Lab (AID 2284430; active = hit-call score of the fitted dose curve at least 0.9, where 1 is the maximum; inactive = score below 0.9)
Outline: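 Cytotoxicity readout: fluorescent nuclei counts by high-content imaging, expressed as percent change relative to 0.2% DMSO. Human RUES2-GLR pluripotent line differentiated 48 h, dosed twice at 24-h intervals across 1 nM - 200 uM (10 points).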

[14] = TOX21_p53_BLA_p4_viability: Viability Assessment in the Tox21 HCT-116 p53 Agonism Beta-lactamase Assay, Phase 4 (AID 2283597);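 note: hits lower the luminescence signal meaning cytotoxicity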
Outline: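 Cytotoxicity was inferred from loss of CellTiter-Glo luminescence. HCT116 cells had been dosed with compounds after 5 h plating, incubated 16 h at 37C and 5% CO2, and exposed to the CCF4-AM substrate for 2 h.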

[15] = molecular target: THRA (gene 7067) (UniProt P10827); assay: TOX21_TRA_COA_Antagonist_Followup_ratio: Tox21 Thyroid Hormone Receptor alpha Antagonism through Coactivator Recruitment Follow-Up Assay, Ratio (AID 2283953)
Outline: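 GST-TRα LBD 2.5 nM, BSA 0.10%, + cpd; then FITC-SRC-2 peptide 200 nM + Tb-anti-GST Ab 2 nM. TR-FRET ratio 520/495 nm. Norm: DMSO = 0%, T3 = 100%.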

[16] = molecular target: THRB (gene 7068) (UniProt P10828); assay: TOX21_TRB_BLA_Antagonist_Followup_ratio: Tox21 Thyroid Hormone Receptor beta Antagonism Beta-lactamase (BLA) Follow-Up Assay, Ratio (AID 2283958)
Outline: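 Cells were plated and allowed to attach for 5 h, then dosed with compounds in DMSO at 11 concentrations for 18 h at 37C. Beta-lactamase reporter activity was measured via CCF4-AM FRET as the 460:530 nm ratio.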

[17] = TOX21_TRB_BLA_Antagonist_Followup_viability: Viability Assessment in the Tox21 Thyroid Hormone Receptor beta Antagonism Beta-lactamase (BLA) Follow-Up Assay (AID 2283961)
Outline: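 HEK293T cells stably expressing GAL4-DBD/human TRβ-LBD with UAS-bla reporter, 3,000 cells/well in phenol red-free DMEM, 2% charcoal-stripped FBS. Compounds at 11 concentrations in triplicate, 18 h at 37C/5% CO2; viability by CellTiter-Glo luminescence after 30 min at room temperature.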

[18] = molecular target: THRB (gene 7068) (UniProt P10828); assay: TOX21_TRB_COA_Antagonist_Followup_ratio: Tox21 Thyroid Hormone Receptor beta Antagonism through Coactivator Recruitment Follow-Up Assay, Ratio (AID 2283967)
Outline: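 Coactivator recruitment to the GST-tagged TRb ligand-binding domain (5.0 nM) was read as the 520/495 nm TR-FRET ratio, using 200 nM fluorescein SRC-2 peptide and 2 nM terbium anti-GST. Scaled between DMSO and T3 wells; loss of signal fitted.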

[19] = CCTE_Harrill_HTTr_Viability_MCF7: CCTE's 6-hour Cell Viability Assessment for the High-Throughput Transcriptomics (HTTr) Platform, in MCF-7 cells cultured in DMEM + 10% fetal bovine serum, Harrill Lab (AID 2284010; active = hit-call score of the fitted dose curve at least 0.9, where 1 is the maximum; inactive = score below 0.9)
Outline: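 Read-out is propidium iodide gain of signal by high-content imaging, reflecting membrane integrity loss. Measurements are taken 6 h after dosing, eight concentrations per chemical, with DMSO serving as baseline for bidirectional curve fitting.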

[20] = CCTE_Harrill_HTTr_Apoptosis_MCF7: CCTE's 6-hour Apoptosis Assessment for the High-Throughput Transcriptomics (HTTr) Platform, in MCF-7 cells cultured in DMEM + 10% fetal bovine serum, Harrill Lab (AID 2284011; active = hit-call score of the fitted dose curve at least 0.9, where 1 is the maximum; inactive = score below 0.9)
Outline: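 MCF-7 cells in DMEM + 10% fetal bovine serum were exposed to chemicals for 6 hours over an eight-point dilution series. Caspase-3/7 activation was imaged by high content imaging with CellEvent Caspase 3/7 Green; bidirectional fitting used DMSO as baseline.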

[21] = CCTE_Harrill_HTTr_CellCount_MCF7: CCTE's Cell Proliferation Assessment for the High-Throughput Transcriptomics (HTTr) Platform, Harrill Lab (AID 2284012);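 note: cells exposed to compound for six hours; intended direction is loss of nuclei count meaning fewer cells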
Outline: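 Cell count served as viability reporter: loss of Hoechst-stained nuclei, counted by high content imaging, marks decreased growth or survival. Exposure was 6 h in MCF-7 cells across eight concentrations, with DMSO as baseline.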

Measured: AC50

Cellular tumor antigen p53 (Homo sapiens), sequence (P04637 whole entry, looked up): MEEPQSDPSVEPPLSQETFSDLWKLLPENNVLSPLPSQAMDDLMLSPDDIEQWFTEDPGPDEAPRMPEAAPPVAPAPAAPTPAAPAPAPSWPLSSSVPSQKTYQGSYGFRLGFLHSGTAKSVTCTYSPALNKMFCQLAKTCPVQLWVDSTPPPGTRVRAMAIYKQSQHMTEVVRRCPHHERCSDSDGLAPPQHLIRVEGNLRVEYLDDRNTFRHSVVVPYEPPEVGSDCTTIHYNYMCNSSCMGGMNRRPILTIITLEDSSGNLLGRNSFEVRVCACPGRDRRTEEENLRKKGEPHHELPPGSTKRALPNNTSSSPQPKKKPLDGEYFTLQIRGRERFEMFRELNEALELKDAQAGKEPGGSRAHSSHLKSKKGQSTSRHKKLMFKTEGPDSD
THRB (gene 7068), sequence (P10828 whole entry, looked up, the tested form may be a part): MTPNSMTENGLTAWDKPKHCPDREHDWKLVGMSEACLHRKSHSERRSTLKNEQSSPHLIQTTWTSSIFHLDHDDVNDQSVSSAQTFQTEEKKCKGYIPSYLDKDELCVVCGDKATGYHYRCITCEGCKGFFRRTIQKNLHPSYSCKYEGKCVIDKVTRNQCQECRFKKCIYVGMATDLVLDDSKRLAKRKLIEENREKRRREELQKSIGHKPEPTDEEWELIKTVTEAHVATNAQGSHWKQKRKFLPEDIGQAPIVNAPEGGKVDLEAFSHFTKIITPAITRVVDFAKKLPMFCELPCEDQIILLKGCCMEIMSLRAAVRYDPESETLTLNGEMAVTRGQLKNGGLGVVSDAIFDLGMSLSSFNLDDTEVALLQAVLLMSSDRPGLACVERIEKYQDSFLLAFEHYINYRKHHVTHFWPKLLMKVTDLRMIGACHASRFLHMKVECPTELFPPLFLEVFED
THRA (gene 7067), sequence (P10827 whole entry, looked up, the tested form may be a part): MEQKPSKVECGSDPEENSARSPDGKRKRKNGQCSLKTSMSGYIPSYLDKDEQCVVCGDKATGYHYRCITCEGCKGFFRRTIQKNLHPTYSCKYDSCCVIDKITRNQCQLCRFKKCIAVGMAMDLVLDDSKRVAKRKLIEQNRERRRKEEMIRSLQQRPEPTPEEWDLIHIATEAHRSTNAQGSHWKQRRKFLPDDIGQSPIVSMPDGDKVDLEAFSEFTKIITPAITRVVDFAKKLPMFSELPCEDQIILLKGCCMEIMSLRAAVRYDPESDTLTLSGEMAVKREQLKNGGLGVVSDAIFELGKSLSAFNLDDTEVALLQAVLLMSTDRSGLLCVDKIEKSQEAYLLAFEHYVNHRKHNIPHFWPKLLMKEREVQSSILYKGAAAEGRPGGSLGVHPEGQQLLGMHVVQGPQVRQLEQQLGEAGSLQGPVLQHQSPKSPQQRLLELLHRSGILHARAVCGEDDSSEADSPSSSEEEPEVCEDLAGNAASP

Nc1cc(=O)[nH]c(N)n1
inactive: [1] | [2] | [3] | [4] | [5]

Nc1cccc2c1CN(C1CCC(=O)NC1=O)C2=O (stereo not given)
inactive: [1] | [2] | [3] | [6] | [5] | [11] | [12] | [13]
active: [7] 132 nM | [8] 293 nM | [9] 5.03 nM | [10] 132 nM

O=C(NCC(O)CO)c1c(I)c(C(=O)NCC(O)CO)c(I)c(N(CCO)C(=O)CO)c1I (stereo not given)
inactive: [1] | [2] | [3] | [4] | [5]

CCOC(=O)O[C@]1(C(=O)OCCl)CC[C@H]2[C@@H]3CCC4=CC(=O)C=C[C@]4(C)[C@H]3[C@@H](O)C[C@@]21C
inactive: [1] | [2] | [3] | [5]

NS(=O)(=O)c1ccccc1OC(F)(F)F
inactive: [1] | [2] | [3] | [4] | [5]

COc1cccc(OC)c1C(=O)N[C@@H]1C(=O)N2[C@@H]1SC(C)(C)[C@@H]2C(=O)O
inactive: [1] | [2] | [3] | [4] | [5]

O=C(Cn1ccnc1[N+](=O)[O-])NCc1ccccc1
inactive: [1] | [2] | [3] | [4] | [5]

CCN(Cc1ccncc1)C(=O)C(CO)c1ccccc1 (stereo not given)
inactive: [1] | [2] | [3] | [4]

CO[C@H]1O[C@H](CO)[C@@H](O)[C@H](O)[C@H]1O
inactive: [1] | [2] | [14]

COc1ccc(C)cc1
inactive: [1] | [2] | [3] | [4] | [5]

Cc1nc(-c2ccc(OCC(C)C)c(C#N)c2)sc1C(=O)O
inactive: [1] | [2] | [3] | [15] | [16] | [17] | [18] | [19] | [20] | [21]

N[C@@H](C(=O)N[C@@H]1C(=O)N2C(C(=O)O)=C(Cl)CS[C@H]12)c1ccccc1
inactive: [1] | [2] | [3] | [4] | [5]

Cc1ccc(S(=O)(=O)NC2CCCCC2)cc1
inactive: [1] | [2] | [3] | [4]

CCCCOC(=O)c1ccccc1C(=O)OCC(CC)CCCC (stereo not given)
inactive: [1] | [2] | [14]
